Data as given in PubChem BioAssay (NCATS).
Records with an inconclusive call do not appear. Activity calls are given as the source filed them. The call rests on the fitted dose curve; in most records, active means well fitted inhibition curve with a large enough effect; inconclusive means small, poorly fitted or top-dose-only effect; inactive means flat fitted curve, though single readings scatter.

How the values were obtained:
Assay in all cases: qHTS profiling for inhibitors of Plasmodium falciparum proliferation (AID 504749); further: nearly all actives have a fitted effect of over 60% in size
Details in all cases: P. falciparum in erythrocytes, SYBR Green DNA, 72 h; series mostly up to 28.7 µM
DIV14 = system: DIV14
Outline: (§1)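 Parasite proliferation within erythrocytes, 72 h exposure. Endpoint: SYBR Green I fluorescence after overnight lysis at room temperature. Controls: 0.29 uM artemisinin, DMSO.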

DIV17 = system: DIV17
Outline: as §1

DIV30 = system: DIV30
Outline: as §1

ECU = system: ECU
Outline: as §1

FAB9 = system: FAB9
Outline: as §1

GB4 = system: GB4
Outline: as §1

HB3 = system: HB3
Outline: as §1

ICS = system: ICS
Outline: as §1

JCK = system: JCK
Outline: as §1

Dd2 = system: Dd2
Outline: as §1
Potency means the concentration at half of the fitted maximal effect.

SMILES	Potency (DIV14)	Potency (DIV17)	Potency (DIV30)	Potency (ECU)	Potency (FAB9)	Potency (GB4)	Potency (HB3)	Potency (ICS)	Potency (JCK)	Potency (Dd2)
C=CCNC1=C2C[C@@H](C)C[C@H](OC)[C@H](O)[C@@H](C)/C=C(\C)[C@H](OC(N)=O)[C@@H](OC)/C=C\C=C(/C)C(=O)NC(=CC1=O)C2=O	1.51 µM (active)	1.2 µM (active)	1.69 µM (active)	1 µM (active)	11.2 µM (active)	1.51 µM (active)	2 µM (active)	0.708 µM (active)	12.6 µM (active)	
CCCOc1ccc2nc(NC(=O)OC)sc2c1	inactive	inactive	inactive	inactive	inactive	inactive	inactive	inactive	inactive	inactive
COC1C(OC(=O)/C=C/C=C/C=C/C=C/C(=O)O)CCC2(CO2)C1C1(C)OC1CC=C(C)C (centres undefined)	0.379 µM (active)	5.36 µM (active)				1.69 µM (active)			inactive	0.0398 µM (active)
